Source: PubChem (Broad Institute)
esBAF inh – inhibitors of esBAF chromatin remodeling in mouse ES cells; AID 602393; reporter increase, % at 12.5 µM; Bmi1-luciferase knock-in reporter, 24 h; 100% = twice the neutral-well signal; 2% of 350,000 active; in the data active = activation above about 40%; inconclusive = no clear call, values can overlap the other calls;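 also: 0% = median of the plate's neutral control wells and 100% = double that signal; a rise in the Bmi1 reporter signal indicates esBAF inhibition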
Env fusion inh – blocks HIV Env-driven cell-cell fusion; inhibition, % at 12.3 µM; AID 651610; 1.1% of 360,000 active; HeLa-JRFL Env/CEM21 cell fusion, luciferase;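 active = mean replicate inhibition score of at least 50 and every replicate individually at or above 50; inconclusive = only one of the two criteria met; inactive = mean below 50 and not all replicates reaching 50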;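 also: 0% = plate neutral controls and 100% = maraviroc near 300 nM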
MITF act – increases MITF-driven TRPM1 promoter luciferase signal; SK-MEL-5 TRPM1-promoter luciferase, 24 h; % of positive control, neutral wells = 0; activation, % at 12.5 µM; 0.75% of 300,000 active;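 active = mean activation of at least 80% with every replicate also reaching 80%; inconclusive = mean reaches 80% but some replicate falls short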;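 also: 0% = neutral control wells and 100% = parthenolide positive control wells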
Wnt act – activators of Wnt/beta-catenin signaling. 1.2% of 300,000 active. Wnt/beta-catenin reporter cell assay, activator, plate reader. activation, % at 9.35 µM; in the data active = activation above about 30%, passing the limit was not always enough; inconclusive = no clear call, values can overlap the other calls;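 also: 0% = neutral control wells and 100% = positive control wells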
miR122 inh – inhibitors of miR-122 in Huh7 cells; Huh7 miR-122 Renilla luciferase sensor, 48 h; neutral wells = 0, positive control = 100; activation (reporter increase), % at 12.5 µM; 0.3% of 340,000 active; AID 602342;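 active = mean replicate activation score at least 90 and every replicate individually at or above 90; inconclusive = only one of the two criteria met; inactive = neither criterion met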;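 also: higher luciferase means less miR-122 activity so hits act as miR-122 inhibitors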
Starred values were filed as active, the others as inactive; ? = inconclusive; · = no result given; [ ] = dose if it differs, or a comment. Only some compounds are listed: those with a hit (about 3.4% of all), similar ones and a draw of the others.

SMILES	esBAF inh	Env fusion inh	MITF act	Wnt act	miR122 inh
C(=Cc1c[nH]c2ccccc12)c1ccc2ccccc2n1	-62	-430	-20	5	21
COc1cc2c(cc1OC)C(=O)N1[C@H]3c4cc(Cl)ccc4OC[C@@H]3[C@H](c3ccccc3)[C@]1(C)C(=O)N2	-21	99*	-16	-19	-6
COc1cc(/C=N/OCC(=O)NC2CCCCC2C)ccc1OCc1ccc(Cl)cc1 (centres undefined)	98*	4	42	47*	-4
O=C(C[C@@H]1CC[C@@H]2[C@H](COC[C@@H](O)CN2C(=O)Nc2cccc(Cl)c2)O1)N1CCCCC1	5	7[16.7 µM]	·	·	2[16.7 µM]
COc1ccc(N(CC(=O)NCCSC2CCCCC2)S(=O)(=O)c2ccc(C)cc2)cc1	1	33	2	1	-3
Cc1c(C(=O)Nc2cccnc2Cl)oc2ccccc12	48*	-52	51	24	3
O=C(COC(=O)C1CC2CCCC(C1)C2=O)Nc1nc(-c2ccc(F)c(F)c2)cs1 (centres undefined)	70*	-7	41	19	-6
COc1ccccc1-c1ccc2c(c1)[C@H]1[C@H](CCN1S(=O)(=O)c1cccc(F)c1)[C@@H](CO)N2	-1	·	·	·	62[16.7 µM]
C=CCN1C(=O)[C@]2(O[C@H](CCn3cc(CCO)nn3)[C@@H]([Si](C)(C)c3ccc(OC)cc3)[C@@H]2C)c2cc(N3C(=O)c4cccc5cccc3c45)ccc21	·	70*[16.7 µM]	·	·	·
c1ccc(-c2nccc(-c3ccc4c(c3)OCO4)n2)cc1	51*	-18	17	9	2
CCC(=O)Nc1ccc2c(c1)OC[C@@H](C)N(C(=O)C1CCC1)C[C@H](C)[C@H](OC)CN(C)C2=O	1	·	·	·	·
C[C@H]1CCCCO[C@H](CN(C)S(=O)(=O)c2cn(C)cn2)[C@@H](C)CN([C@@H](C)CO)C(=O)c2cc(NC(=O)CCC(F)(F)F)ccc2O1	0	21[16.7 µM]	·	·	7[16.7 µM]
C[C@H]1CN([C@@H](C)CO)C(=O)c2cccc(NS(=O)(=O)c3ccccc3)c2O[C@H]1CN(C)Cc1ccccc1	-6	·	·	·	53[16.7 µM]
O=C(CSc1nnc(Nc2ccccc2F)s1)Nc1cccc(S(=O)(=O)N2CCCCC2)c1	43*	-62	30	20	-6
N/C(=N\OC(=O)Cc1cccs1)c1ccccc1	72*	-80	·	·	-3
O=C(CCC1CCCN(C(=O)c2cc3ccccc3o2)C1)NCc1ccc(F)c(F)c1 (centres undefined)	56*	1	·	-1	-7
Cc1ccc(OC(=O)c2cccc(S(=O)(=O)N3CCCC3)c2)c(-n2nc3ccccc3n2)c1	·	-67	99*	104*	·
CCN(CC1CCCO1)C(=O)c1cc(COc2cc(C)c(Cl)c(C)c2)on1 (centres undefined)	84*	-51	90*	30	5
C/C(=C\C(=O)c1ccc(C)o1)Nc1ccc2c(c1)OCO2	66*	-64	79	·	0
O=C(OCC(=O)c1cccc2ccccc12)c1ccc(CO)cc1	·	·	137*	9	-4
Brc1ccccc1-c1nnc(CSc2nncn2-c2ccccc2)o1	28	-82	1	35*	-5
COc1ccc(Cl)cc1N(CC(=O)N/N=C/c1ccc(OC(C)C)cc1)S(=O)(=O)c1ccc(C)c([N+](=O)[O-])c1	·	·	2	-3	·
NC(=O)c1ccsc1NC(=O)CSc1ccccc1F	75*	·	61	25	·
CC(C)(C)OC(=O)N1CCN(C(=O)c2ncn3c2c(=O)[nH]c2ccccc23)CC1	0	·	·	0	4
Cc1ccc(SC[C@H](c2ccccc2)N2CCN(C)CCC2=O)cc1	51*	-49	69	17	-1
SMILES	esBAF inh	Env fusion inh	MITF act	Wnt act	miR122 inh
CCOC(=O)c1csc(NC(=O)c2cccs2)n1	53*	-45	95*	37*	5
N#Cc1ccc(-c2ccc3c(c2)[C@H]2[C@H](CCN2C(=O)C2CCC2)[C@H](CO)N3)cc1	·	1[16.7 µM]	·	·	·
O=S(=O)(c1ccc(-c2ccccc2)cc1)N1CCN(Cc2cccc(OCCO)c2)CC1	·	-5[16.7 µM]	·	·	·
CCN(CC)S(=O)(=O)c1cccc(NC(=O)CC2CCCC2)c1	-4	-16	-10	-2	26
COc1ccc(S(=O)(=O)Nc2ccc3c(c2)C(=O)N(C)C[C@@H](OC)[C@H](C)CN(C)[C@H](C)CO3)cc1	-2	·	·	·	2[16.7 µM]
O=C(N/N=C/c1cccc([N+](=O)[O-])c1)c1cccc2cc[nH]c12	·	0	0	-2	·
COc1ccc(OCc2cc(C(=O)N(C)Cc3cc(C4CC4)n[nH]3)no2)c(Cl)c1	68*	-52	90*	18	-4
COc1ccc2c(c1)Cc1sc(NC(=O)c3cccs3)nc1-2	83*	-88	48	·	-8
COc1cccc(NC(=O)Nc2ccc(C(C)(C)C)cc2)c1	57*	-98	61	10	11
O=C(CSc1nc2ccccc2c(=O)n1Cc1ccc(Cl)cc1)NCc1cccs1	-5	70*	2	·	7
Clc1cccc(Cc2c(-c3cccc(Br)c3)nc3ccc(Cl)cn23)c1	39	·	·	0	1
CCCCOC(=O)Nc1ccc(C)c(Cl)c1	57*	·	60	-3	-3
CC(c1nccs1)N(C)C(=O)c1cn(Cc2cccc3ccccc23)nn1 (centres undefined)	48*	-27	43	8	5
CCOC(=O)Nc1ccc2c(c1)C(=NO)c1ccccc1-2	·	-44	41	55*	·
C[C@@H]1CN([C@H](C)CO)S(=O)(=O)c2ccc(C3=CCCC3)cc2O[C@@H]1CN(C)C(=O)c1cnccn1	-4	41[16.7 µM]	·	·	-35[16.7 µM]
CCC[N+]1(CC#CCC(c2ccccc2)c2ccccc2)CCCCC1	-26	74*	-51	-2	-7
O=C(C[C@H]1CC[C@H](NC(=O)Nc2cc(F)ccc2F)[C@@H](CO)O1)NCc1ccc2c(c1)OCO2	-8	18[16.7 µM]	·	·	9[16.7 µM]
C[C@H]1CN([C@@H](C)CO)C(=O)c2cc(-c3ccc(C#N)cc3)cnc2O[C@H]1CN(C)C(=O)Nc1ccccc1	-4	-9[16.7 µM]	·	·	-5[16.7 µM]
CC(C)NC(=O)N[C@H]1CC[C@H](CCNC(=O)C2CCCC2)O[C@@H]1CO	-2	4[16.7 µM]	·	·	·
CO[C@@H]1CN(C)C(=O)c2cc(NC(=O)C3CC3)ccc2OC[C@H](C)N(C(=O)Cc2ccccn2)C[C@@H]1C	-4	26[16.7 µM]	·	·	·
CCOc1ccc(S(=O)(=O)Nc2ccc(C(=O)NNC(=O)c3ccncc3)cc2)cc1	·	-7	0	1	3
O=C(Nc1ccc(C(F)(F)F)cc1)N[C@H]1C=C[C@H](CC(=O)N2CCCCC2)O[C@H]1CO	-3	-8[16.7 µM]	·	·	-13[16.7 µM]
O=C(Nc1ccccc1F)c1ccc2sc([C@H]3C[C@H](O)[C@@H](CO)O3)nc2c1	55*	-35	·	-3	-3
COc1ccc(-c2csc(NC(=O)c3ccccc3NS(=O)(=O)c3ccc(C)cc3)n2)cc1	-75	·	-7	2	3
COc1cc(N2CCCC2)ccc1[N+](=O)[O-]	·	-24	-5	·	·
CN(c1cccc(NC(=O)c2ccc(Cl)c(S(=O)(=O)Nc3ccccc3)c2)c1)S(C)(=O)=O	11	-32	-10	·	197*
CCOC(=O)c1sc(NC(=O)c2ccc(OC)cc2)nc1C	47*	-35	22	7	-3
CC#CCOCC1CNC(=O)O1 (centres undefined)	-11	-9	·	429*	-3
C[C@H]1CN([C@@H](C)CO)C(=O)c2cccc(NC(=O)Nc3cccc4ccccc34)c2O[C@@H]1CN(C)C(=O)Nc1ccc2c(c1)OCO2	1	12[16.7 µM]	·	·	-2[16.7 µM]
O=C(Nc1ccc2c(c1)OCCO2)c1c(Cl)cccc1Cl	10	-22	·	0	6
